# “And” between values parts separate entries of the source, which are not always exact repeats. Identical values can stand only once. Results filed as inconclusive are left out. Some structures have more than one record in an assay (separate samples or runs), and their calls can disagree. The source made the active and inactive calls. Rule for the calls: active = hit-call score of the fitted dose curve at least 0.9, where 1 is the maximum; inconclusive = response in the unintended direction; inactive = score below 0.9.
# Molecular target: bovine Estrogen Receptor (ER), ESR1 (gene 407238) (UniProt P49884)
# Assay: NVS_NR_bER: NovaScreen (NVS) Nuclear Receptor Binding Assay for bovine Estrogen Receptor (ER) (AID 2283345);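 note: actives lower the bound radioligand count which means they displace the ER ligand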
# Protocol: NVS_NR_bER is a biochemical, single-readout assay that uses extracted gene-proteins from Bovine uterine membranes in a tissue-based cell-free assay. Measurements were taken 18 hours after chemical dosing in a 96-well plate.NVS_NR_bER is one of one assay component(s) measured or calculated from the NVS_NR_bER assay. It is designed to make measurements of radioligand binding, a form of binding reporter, as detected with scintillation counting signals by Lysate-based radiodetection technology.Data from the assay component NVS_NR_bER was analyzed into 1 assay endpoint. This assay endpoint, NVS_NR_bER, was analyzed in the positive analysis fitting direction relative to DMSO as the negative control and baseline of activity. Using a type of binding reporter, loss-of-signal activity can be used to understand changes in the binding as they relate to the gene ESR1. Furthermore, this assay endpoint can be referred to as a primary readout, because the performed assay has only produced 1 assay endpoint. To generalize the intended target to other relatable targets, this assay endpoint is annotated to the nuclear receptor intended target family, where the subfamily is steroidal.
# Binding assays used specific radioligands (tritiated, iodinated) with non-radioactive competitive displacement ligands in agonist or antagonist protocols (as indicated) and various reference compounds and inhibitors to titrate specific binding to receptors and transporters. Most enzyme assays (CYPs, kinases, phosphatases, proteases, HDACs) used recombinant protein and specific substrates (fluorescence mostly, some colorimetric and radioactive) and inhibitors, followed by a biochemical separation of substrate and product. All assays for the biochemical HTS were initially run in duplicate at a single concentration (10 uM for CYP450 assays and 25 uM for all others). […] Each assay was run with positive and negative controls, and concurrent controls on every plate. The follow-up (secondary) screen tested active chemical-pairs in concentration series, as well as a few additional assays not tested in the primary screen, some selected negative inactives, and several cases re-run in the concentration series for confirmatory purposes.
# bovine Estrogen Receptor (ER), ESR1 (gene 407238), sequence (P49884 whole entry, looked up): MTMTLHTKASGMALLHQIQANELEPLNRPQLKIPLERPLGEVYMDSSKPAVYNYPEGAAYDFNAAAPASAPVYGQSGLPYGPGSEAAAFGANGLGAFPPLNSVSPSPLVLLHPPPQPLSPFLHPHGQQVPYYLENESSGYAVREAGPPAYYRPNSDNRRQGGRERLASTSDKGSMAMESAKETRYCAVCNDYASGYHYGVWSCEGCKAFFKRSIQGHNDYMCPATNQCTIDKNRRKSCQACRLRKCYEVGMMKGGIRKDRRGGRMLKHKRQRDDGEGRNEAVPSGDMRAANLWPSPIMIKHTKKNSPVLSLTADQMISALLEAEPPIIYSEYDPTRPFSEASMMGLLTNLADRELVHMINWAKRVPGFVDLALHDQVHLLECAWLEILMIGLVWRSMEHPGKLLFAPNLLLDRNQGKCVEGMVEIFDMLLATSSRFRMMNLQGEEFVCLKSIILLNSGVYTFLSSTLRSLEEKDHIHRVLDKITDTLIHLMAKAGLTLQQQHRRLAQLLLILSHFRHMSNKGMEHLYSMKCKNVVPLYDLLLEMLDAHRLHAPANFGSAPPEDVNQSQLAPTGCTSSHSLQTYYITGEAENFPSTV
Compound,outcome,AC50
CC1=C(/C=C/C(C)=C/C=C/C(C)=C/C(=O)O)C(C)(C)CCC1,inactive,–
CCC(C)(C)C1CCC(O)CC1 (centres undefined),–,16.4 µM (active) and 12.9 µM (active)
CCCOC(=O)c1ccc(O)cc1,inactive,–
COCC(C)O (centres undefined),–,3.69 µM (active)
O=C(O)Cc1cc(I)c(Oc2cc(I)c(O)c(I)c2)c(I)c1,inactive,–
CC#C[C@]1(O)CC[C@H]2[C@@H]3CCC4=CC(=O)CCC4=C3[C@@H](c3ccc(N(C)C)cc3)C[C@@]21C,inactive,10 µM (active) and 16.2 µM (active) and 8.77 µM (active)
Cc1oc(-c2ccccc2)nc1CCOc1ccc(C[C@H](Nc2ccccc2C(=O)c2ccccc2)C(=O)O)cc1,inactive,–
CN1CCC[C@H]1c1cccnc1,inactive,–
CCN(CC)CCNc1ccc(CNC=O)c2sc3ccc(OC)cc3c(=O)c12,inactive,–
OCCC(F)(F)C(F)(F)C(F)(F)C(F)(F)C(F)(F)C(F)(F)C(F)(F)C(F)(F)F,inactive,–
C#C[C@]1(O)CC[C@H]2[C@@H]3CCC4=CC(=O)CC[C@@H]4[C@H]3CC[C@@]21C,inactive,–
OC1CCC(C2CCCCC2)CC1 (centres undefined),inactive,–
O=[N+]([O-])c1ccc(O)cc1,inactive,–
C[C@@H]1C[C@H]2[C@@H]3CCC4=CC(=O)C=C[C@]4(C)[C@@]3(F)[C@@H](O)C[C@]2(C)[C@@]1(O)C(=O)COP(=O)(O)O,inactive,–
CN1CCN(c2ccccc2/C=C2\SCCN(c3ccc(Cl)c(Cl)c3)C2=O)CC1,inactive,–
Cc1cc(CCN2CCN(c3nsc4ccccc34)CC2)cc2c1NC(=O)CC2(C)C,inactive,–
CCCCCCCCCCCCc1ccccc1S(=O)(=O)O,–,39.1 µM (active)
C=C(C)C(=O)OCCC(F)(F)C(F)(F)C(F)(F)C(F)(F)C(F)(F)C(F)(F)F,inactive,–
c1ccc2cc3c(ccc4ccccc43)cc2c1,inactive,–
O=C1OC2(c3ccccc31)c1cc(Br)c(O)c(Br)c1Oc1c2cc(Br)c(O)c1Br,inactive,–
NC(=O)N1C(=O)C(C(=O)c2cc(Cl)cs2)c2cc(F)c(Cl)cc21 (centres undefined),–,25 µM (active)
Oc1cc2ccccc2c2ccccc12,inactive,–
ClC1=C(Cl)C(Cl)(Cl)C(Cl)=C1Cl,inactive,–
